These results are taken from PubChem BioAssay AID2796 (The Scripps Research Institute Molecular Screening Center, 2010).

About 8,000 (2.5%) of roughly 320,000 compounds were called active. Shown is part of a subset that was picked to be rich in actives. Unmarked numbers belong to inactive results. Cut-off read from the data, not from the text of the source: active = activation above about 47%; inactive = the rest.

Chain of Aryl hydrocarbon receptor (Homo sapiens) (P35869 whole entry, looked up): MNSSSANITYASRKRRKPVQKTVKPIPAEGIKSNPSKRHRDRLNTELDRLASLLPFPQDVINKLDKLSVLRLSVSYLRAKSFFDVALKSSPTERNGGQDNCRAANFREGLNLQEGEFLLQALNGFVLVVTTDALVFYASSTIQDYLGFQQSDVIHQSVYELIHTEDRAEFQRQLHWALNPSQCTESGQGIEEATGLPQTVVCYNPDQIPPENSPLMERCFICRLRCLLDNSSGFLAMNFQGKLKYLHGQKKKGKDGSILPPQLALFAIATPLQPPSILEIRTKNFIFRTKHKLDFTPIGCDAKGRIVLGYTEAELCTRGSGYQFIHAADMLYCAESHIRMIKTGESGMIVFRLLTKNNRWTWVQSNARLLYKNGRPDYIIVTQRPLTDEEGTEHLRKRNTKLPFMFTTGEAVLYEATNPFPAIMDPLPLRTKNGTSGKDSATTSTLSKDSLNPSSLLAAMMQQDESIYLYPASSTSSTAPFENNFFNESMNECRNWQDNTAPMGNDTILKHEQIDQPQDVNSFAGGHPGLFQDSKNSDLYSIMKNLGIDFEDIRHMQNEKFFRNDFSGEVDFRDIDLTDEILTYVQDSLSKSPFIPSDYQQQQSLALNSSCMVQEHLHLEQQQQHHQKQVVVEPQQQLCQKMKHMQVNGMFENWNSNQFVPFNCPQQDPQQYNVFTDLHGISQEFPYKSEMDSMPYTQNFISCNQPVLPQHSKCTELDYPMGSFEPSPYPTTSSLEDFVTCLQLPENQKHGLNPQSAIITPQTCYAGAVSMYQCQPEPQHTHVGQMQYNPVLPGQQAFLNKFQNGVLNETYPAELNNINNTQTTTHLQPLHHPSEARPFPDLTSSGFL

The assay has as its target Aryl hydrocarbon receptor (Homo sapiens) (UniProt P35869). The experiment in a line: AHR activators, primary screen, cell-based, luminescence, luciferase reporter, human (AID 2796).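 Note: 0% = vehicle wells and 100% = reference agonist.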 Particulars: AHR-responsive luciferase reporter cells, at 5 µM, hits give high values.
On to `COc1ccc2oc(C(=O)OCC(=O)N(CC(C)C)c3c(N)n(Cc4ccccc4)c(=O)[nH]c3=O)c(C)c2c1`, for which the activation is -3.35%. Then `COc1ccccc1C(=O)NCCC(=O)NN1C(=O)NC2(CCCCC2)C1=O`, with -0.92%. The value for `CN1CCN(C(CNS(=O)(=O)c2cccs2)c2cccnc2)CC1` (stereo not given) was 0.06%. The value for `O=C(NC1CC1)C1=C[C@H](c2c[nH]c3ccccc23)C[C@H](OCc2ccc(CO)cc2)O1` was 135% (active). Take `CCNC(=O)NNC(=O)C1CC(c2cccs2)=NO1` (stereo not given): the activation was 3.35%. The value for `O=C(NC1CCCC1)C1CCN(C(=O)Nc2cccc(Cl)c2)CC1` was 0.72%. In the case of `CCOC(=O)N1CCN(C(=O)c2ccc3nc4cc(Cl)ccc4c(=O)n3c2)CC1`, the activation was 5.36%. The value for `Cc1nc(-c2ccc([N+](=O)[O-])cc2)c(-c2ccccc2)o1` was 1.84%; that for `Cc1ccc(O)c(CCc2ccccc2)n1` was 21.5%; that for `COc1cccc(CN(C)CC2CCCN(CCc3ccc(Cl)cc3)C2)c1OC` (stereo not given) was -2.92%. The value for `CC(=O)Nc1ccc(S(=O)(=O)NCCC(=O)N2CCN(c3ccccc3Cl)CC2)cc1` was 0.74%. The value for `Cc1ccc(C)c(S(=O)(=O)N2CCCOC2CNC(=O)C(=O)NC2CCCCC2)c1` (stereo not given) was 2.26%; that for `Cn1nc(-c2ccccc2)c2cc([N+](=O)[O-])ccc21` was 67.7% (active); that for `O=C(COC(=O)c1ccc(O)cc1O)NNC(=O)c1cccs1` was 0.36%. As to `O=C1C2C3C=CC(C4CC34)C2C(=O)N1c1nccs1` (stereo not given), the activation was 0.87%. The value for `COc1ccc(/C=C(\C#N)c2c[nH]c3ccccc23)cc1` was 53.6% (active). The value for `COc1cc2[nH]c(=S)n(Cc3ccc(F)cc3)c(=O)c2cc1OC` was 0.4%.

For the compound `CC(=O)O[C@H]1CC[C@@]2(C)[C@@H](CC[C@@H]3[C@@H]2CC[C@]2(C)[C@@H](C(C)(C)O)C[C@@H]32)C1`, the activation is 1.86%.

For the compound `O=C(CCCCCn1c(=O)[nH]c2ccccc2c1=O)NCCc1c[nH]c2ccccc12`, the activation is 54.7% (active). The value for `COC(=O)c1ccc(NC(=O)CSc2nc(N)c(NC(=O)c3ccc(Br)o3)c(=O)[nH]2)cc1` was -1.66%; that for `CCc1cccc(C)c1NC(=O)COC(=O)CNC(=O)c1cccs1` was 2.33%; that for `COc1ccc(/C=C/c2noc(-c3ccccc3OC(C)=O)n2)cc1` was 2.04%. The value for `CN(Cc1ccccc1)C(=O)COC(=O)/C=C/c1ccc2c(c1)OCO2` was 2.59%; that for `COc1ccc(CNc2nc(NCc3ccc(OC)cc3)c3ncn(C4CCCC4)c3n2)cc1` was 5.12%. Then `O=C(c1snnc1-c1ccccc1)N1CCOCC1`, with 2.54%; and `COc1ccc(OC)c2sc(NC(=O)C3COc4ccccc4O3)nc12` (stereo not given), with 50.9% (active); and `COc1ccc(NC(=O)C2=C(C)NC(=O)NC2c2ccccc2[N+](=O)[O-])cc1` (stereo not given), with 2.47%. Turning to `Cc1ccc(NC(=O)c2sc3nc(N)c(C#N)cc3c2N)cc1`, the activation was 115% (active). Take `COc1ccc(N(CC(=O)N2CCOCC2)S(=O)(=O)c2ccccc2)cc1Cl`: the activation is 0.59%. The value for `COc1ccc(-c2cc(-c3ccc(N)cc3)nc(N)c2C#N)cc1OC` was 79.4% (active); that for `Cc1cc(Br)ccc1NC(=O)CN(C)C(=O)CN1C(=O)NC2(CCCC2)C1=O` was 1.62%. Then `COc1ccc2sc(-c3ccc(S(C)(=O)=O)cc3)c(-c3ccc(C(N)=O)cc3)c2c1`, with 17.8%; and `O=C1c2ccccc2C2=Nc3ccccc3SC(c3ccccc3F)C12` (stereo not given), with 74.3% (active). The value for `Cc1nn(Cc2ccccc2)c(C)c1C(=O)NCCCN1CCCC1=O` was 2.56%; that for `CCC(C)c1ccc(NC(=O)COC(=O)C2CCCC2)cc1` (stereo not given) was -0.7%. For the compound `CSc1ccc(C#N)cc1NC(=O)c1ccc(Cl)cc1`, the activation was 96.9% (active). Then `Cc1ccc(N2C(=O)N3[C@@H]4c5ccccc5OC[C@@H]4[C@@H](c4ccccc4)[C@@]3(C)C2=O)cc1`, with 0.11%; and `Cc1ccccc1N1CCN(C2CCCN(C(=O)c3cn4c(C)cccc4n3)C2)CC1` (stereo not given), with 1.46%; and `COC(C[C@@H]1O[C@@H]1C(=O)[C@@H](C)OCc1ccccc1)OC`, with -3.27%.

On to `COc1ccc(CNC(=O)COC(=O)C(CCSC)N2C(=O)c3ccccc3C2=O)cc1` (stereo not given), for which the activation was -0.44%. The value for `Cc1cccc(CS(=O)(=O)c2ncc(Cl)c(C(=O)Nc3ccc(F)cc3)n2)c1` was 27.3%; that for `Cc1cc(=O)oc2cc(NC(=O)C(C)Oc3ccccc3)ccc12` (stereo not given) was 2.24%. For the compound `COc1ccc(CN2CCCC(C(=O)N3CCCCC3)C2)cc1` (stereo not given), the activation is -0.87%.

On to `COCCNC(=S)N(CCc1c(C)[nH]c2ccc(C)cc12)Cc1cccnc1`, for which the activation was 20.1%. Then `Cc1nnc(SCC(=O)Nc2cccc(N)c2)n1-c1ccccc1`, with 7.29%; and `CCOC(=O)Cc1ncccc1C(=O)Nc1ccc(OC)cc1`, with 2.4%; and `CCn1c2ccccc2c2cc(NC(=O)C/C(C)=N/NC(=O)c3ccccc3N)ccc21`, with 95.2% (active). Regarding `Cc1csc(=O)n1CC(=O)Nc1ccc(S(C)(=O)=O)cc1`, the activation is -1.77%. The value for `COc1cc(C)nc(N2CCCC(C(=O)NCC(C)C)C2)n1` (stereo not given) was 5.81%; that for `CSc1ncccc1C(=O)NCC(c1ccco1)N1CCCCC1` (stereo not given) was 0.96%. Then `Cc1ccc(SC(CC(=O)c2ccc(C(C)(C)C)cc2)C(=O)O)cc1` (stereo not given), with -1.16%; and `COc1cc(CNCc2ccc3c(c2)OCO3)c([N+](=O)[O-])cc1OC`, with 111% (active); and `CN(C)C(=O)c1ccc(NC(=O)COC(=O)c2cc3c(s2)CCCCC3)cc1`, with -0.09%. For `CC(OC(=O)c1c(F)cccc1F)C(=O)NCCC1=CCCCC1` (stereo not given), the activation is 1.47%. Then `COc1cc(S(=O)(=O)N2CCN=C2c2ccccc2)ccc1Cl`, with 1.21%; and `Cc1cc(C)nc(SCc2nnc(SCC(=O)OC3CCCCC3)o2)n1`, with 0.2%. For the compound `O=C(CSc1nc2ccccc2[nH]1)N/N=C/C=C\c1ccccc1[N+](=O)[O-]`, the activation was 26.7%.

Consider `COC(=O)/C(=C\Nc1ccccc1)NC(=O)c1ccc(Cl)cc1Cl`, for which the activation was 1.34%. Then `COc1ccc(NC(=O)CNc2cc(S(=O)(=O)N3CCOCC3)ccc2N2CCOCC2)c(OC)c1`, with -1.67%; and `CCN(CC)C(=O)COc1coc(CN2CCN(Cc3ccccc3)CC2)cc1=O`, with -1.36%; and `O=C(CCc1c[nH]c2ccccc12)NCCOc1ccccc1`, with 2.6%. The value for `CCOC(=O)CN1C(=O)C(=O)c2cc(C)ccc21` was -0.46%; that for `S=c1nc2ccccc2c2nc(-c3cccnc3)[nH]n12` was 83.8% (active). The value for `CCOC(=O)c1cc(NC(=O)c2ccc(Cl)cc2)c(=O)oc1-c1ccccc1` was -1.16%; that for `CC(=O)NC(=S)Nc1ccc(NC(=O)c2cccnc2)cc1` was 0.34%. Turning to `CC(C)CCNC(=O)C(C)N(C(=O)Cn1nnc(-c2ccc(F)cc2)n1)C1CCCC1` (stereo not given), the activation is -2.15%. The value for `CCOC(=O)N1CCC(Nc2c(NCCCN3CCN(c4ccc(OC)cc4)CC3)c(=O)c2=O)CC1` was 1.99%; that for `Cc1cc(C)n(CC(O)CN(c2ccccc2)S(=O)(=O)c2ccc3ccccc3c2)n1` (stereo not given) was 2.73%; that for `O=C(CSc1nnc(SCc2ccc(F)cc2)s1)Nc1ccc(C(=O)O)cc1` was -0.59%. The value for `O=C(NC(=S)N1CCN(Cc2ccccc2)CC1)c1ccccc1` was 2.61%; that for `Cc1ccc(C(=O)Cc2nnc(C)s2)cc1` was -0.8%. In the case of `CCN(CC)c1ccc(/C=N/NC(=O)c2cnccn2)c(O)c1`, the activation is 22.4%. Then `Cc1ccc(C(=O)Nc2ccc3c(c2)OCO3)cc1S(=O)(=O)N1CCCCC1`, with 38.4%; and `COC(=O)Cn1nc(-c2ccccc2)c2cc(Cl)ccc21`, with 1.76%; and `O=C(Nc1cc(C(F)(F)F)ccc1Cl)c1cc(C2CC2)on1`, with 20.4%. The value for `COc1cc(Cl)ccc1OCc1cc(C(=O)N2CC[C@@H]3CCCC[C@H]3C2)no1` was 6.28%. The value for `O=c1[nH]c(-c2cccs2)nc2ccccc12` was 71.2% (active); that for `COc1cccc(OC)c1C(=O)Nc1ccc(Cc2ccncc2)cc1` was 15.6%; that for `Cn1c(N)c(C(=O)COC(=O)c2ccc3ccccc3c2)c(=O)n(C)c1=O` was -1.74%. Turning to `CC(Nc1nc(C(F)(F)F)nc2ccccc12)c1cccs1` (stereo not given), the activation is 0.19%. For the compound `CC(C)(C)C(=O)Cn1c(NCCO)nc2ccccc21`, the activation was -1.23%. The value for `COc1ccc2sc(-c3ccc(N(C)C)cc3)c(C#CCO)c2c1` was 64.8% (active).

Turning to `CC1(C)CC(=O)C=C(c2ccc3ncccc3c2)C1`, the activation was 8.47%. With `CC1CN(CC(=O)NC(C)c2ccccc2)CC(C)O1` (stereo not given), the activation was -1.1%. Regarding `O=C(NCc1cccnc1)c1ccc(CS(=O)(=O)c2ccc(Br)cc2)o1`, the activation was 77.4% (active). The value for `COc1cc(/C=N\NC(=O)c2nonc2N)c(OC)cc1Br` was 15.2%. Then `Cn1c(SCC(=O)c2ccc(F)cc2)nnc1-c1ccccn1`, with -0.55%. With `Cc1cccc2nc(CSc3nc4[nH]ncc4c(=O)n3-c3cccc(Cl)c3)cc(=O)n12`, the activation was 2.86%.

Consider `C=CCSc1nnc2c(n1)-c1cccc3cccc-2c13`, for which the activation was 56.7% (active).

Turning to `CCOc1cccc(C(=O)Nc2cnn(Cc3ccccc3)c2)c1`, the activation was 47.8% (active). The value for `CNC(=O)Nc1cc(C(C)(C)C)no1` was 1.28%; that for `C=CCn1c(CCNC(=O)c2cccs2)n[nH]c1=S` was -2.49%. As for `COc1cc(C#Cc2ccc3cc(CCCO)oc(=O)c3c2)cc(OC)c1`, the activation was 1.38%. Turning to `O=C(Nc1cccc(S(=O)(=O)NC2=NCCC2)c1)c1ccc(F)cc1F`, the activation was 1.17%. Then `CCOC(=O)C1CCN(S(=O)(=O)c2ccc3c(c2)N(C)C(=O)CC(=O)N3C)CC1`, with -0.75%; and `CCOC(=O)N1CCC(NC(=O)CCc2cn(C)c3ccccc23)CC1`, with -3.32%; and `O=C(CN1C(=O)NC2(CCOc3ccccc32)C1=O)NCc1ccc(F)cc1` (stereo not given), with 0.77%. The value for `Cc1ccc(NC(=O)NNC(=O)c2sccc2-n2cccc2)cc1` was 85.8% (active); that for `CN(C)/C=C1/Nc2ccccc2C1=O` was 33.7%; that for `O=C(Nc1nnc(Cc2ccc(Cl)cc2)s1)c1cccnc1` was 3.47%.
